Bioassay records from PubChem.
A selection: hits, their analogues and other compounds. The true share with any hit is near 0.4%.
Rab2A wt mod: changes GTP binding to wildtype dog Rab2A, up or down. P61105. GST-Rab2 wt beads, Bodipy-GTP binding, flow cytometry. GTP binding activity, % at 10 µM. 190,000 compounds, 0.19% hits. AID 760;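 active = GTP binding activity at least 20 points away from 100%, either lowered or raised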;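 also: 0% = beads with excess unlabeled GTP and 100% = no-compound control corrected for plate trend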
Rac1 mut GTP: modulators of GTP binding to human Rac1 activated mutant | P63000 | GST-Rac1 activated beads, fluorescent GTP binding, flow cytometry; actives lie on both sides; 100% means binding = to untreated wells | percent activity (GTP binding), % at 10 µM | 190,000 compounds, 0.11% hits | AID 764;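 active = GTP binding at least 20 percentage points away from the 100% baseline, in either direction, so actives lie on both sides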
Rac1 wt GTP bind: human Rac1 wildtype GTP binding, inhibitors and activators; GST-Rac1 beads, fluorescent GTP binding, flow cytometry; actives lie on both sides; 0 = cold GTP competed, 100 = untreated; GTP binding activity (% of control), % at 10 µM; 190,000 compounds, 0.27% hits; AID 757;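 active = GTP binding activity at least 20 points away from the 100% control level, either lower or higher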
Cdc42 wt: human Cdc42 wildtype GTP binding change, either direction | P60953 | GST-Cdc42 beads, Bodipy-GTP binding, flow cytometry; actives lie on both sides | percent activity (GTP binding), % at 10 µM | 190,000 compounds, 0.2% hits;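 active = percent activity GTP binding at least 20 points away from the 100% baseline, either down as inhibitor or up as activator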;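 also: median bead fluorescence of bound Bodipy-FL-GTP at 100 nM; 0% = excess unlabeled GTP control and 100% = no compound control; below 100% means less GTP binding so inhibitor and above means activator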
Target sequence (P60953 whole entry, looked up): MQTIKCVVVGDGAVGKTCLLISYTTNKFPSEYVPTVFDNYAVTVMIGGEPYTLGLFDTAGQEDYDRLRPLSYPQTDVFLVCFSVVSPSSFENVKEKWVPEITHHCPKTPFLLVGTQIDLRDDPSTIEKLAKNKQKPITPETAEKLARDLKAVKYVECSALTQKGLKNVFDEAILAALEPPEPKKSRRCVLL
Rab7 wt modul: alters GTP binding to wildtype dog Rab7; GST-Rab7 beads, fluorescent GTP binding, flow cytometry; actives lie on both sides; untreated = 100%, excess cold GTP = 0%; 190,000 compounds, 0.055% hits; AID 758; GTP binding activity (percent of control), % at 10 µM;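 active = fluorescent GTP binding to Rab7 beads changed by at least 20 points from the 100% baseline, either direction, mostly lower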;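 also: median green fluorescence of bound Bodipy-FL-GTP per Rab7 bead population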
HRas wt GTP bind: human HRas wildtype GTP binding, change in either direction; P01112; GST-Ras wt beads, Bodipy-FL-GTP binding, flow cytometry; actives lie on both sides; GTP binding activity, % at 10 µM; 190,000 compounds, 0.14% hits; AID 759;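 active = GTP binding activity at least 20% away from the 100% baseline, either lowered as inhibitor or raised as activator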;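 also: 0% = unlabeled GTP competition control and 100% = no-compound control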
Target sequence (P01112 whole entry, looked up): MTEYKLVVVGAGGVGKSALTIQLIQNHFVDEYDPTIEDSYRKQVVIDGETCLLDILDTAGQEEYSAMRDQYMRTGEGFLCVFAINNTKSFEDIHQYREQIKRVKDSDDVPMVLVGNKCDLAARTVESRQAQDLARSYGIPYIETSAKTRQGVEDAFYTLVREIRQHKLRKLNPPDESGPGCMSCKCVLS
* = called active by the depositor; . = no result shown; [ ] = another dose, or the depositor's remark.

SMILES | Rab2A wt mod | Rac1 mut GTP | Rac1 wt GTP bind | Cdc42 wt | Rab7 wt modul | HRas wt GTP bind
CC1(C)OC(=O)C(=Cc2ccc(-c3ccc(S(N)(=O)=O)cc3)o2)C(=O)O1 | 92 | 85 | 88 | 92 | 98 | 88
O=C(/C=C/c1cccc(Br)c1)N1CCN(c2ccccn2)CC1 | 92 | 92 | 94 | 92 | 94 | 93
O=C(NCCC1=CCCCC1)C(=O)NCc1ccncc1 | 99 | 98 | 101 | 95 | 106 | 102
NNC(=O)CNS(=O)(=O)c1ccc([N+](=O)[O-])cc1 | 98 | 96 | 99 | 99 | 102 | 98
O=C(COc1ncnc2cc([N+](=O)[O-])ccc12)NC(=O)NC1CCCCC1 | 79* | 89 | 75* | 80 | 90 | 85
COc1ccc(OCCN2C(=O)c3ccccc3C2=O)cc1 | 106 | 107 | 127*[activator] | 111 | 96 | 93
O=C(NCc1cccs1)c1cnc2ccccn2c1=O | 98 | 96 | 103 | 101 | 100 | 99
N#Cc1ccc2ccn(CC(=O)N3CCCc4ccccc43)c2c1 | 109 | 106 | 129*[activator] | 109 | 110 | 109
CCCc1cc(=O)[nH]c(SCc2ccccc2)n1 | 101 | 99 | 104 | 102 | 103 | 102
CS(=O)(=O)c1ccc(C(=O)OCc2nnc(-c3ccc(Cl)cc3)o2)cc1[N+](=O)[O-] | 87 | 81 | 93 | 86 | 94 | 90
Cc1ccc(C)c(N2CCN(C(=O)c3ccc(CS(=O)(=O)c4ccccc4C)o3)CC2)c1 | 87 | 83 | 87 | 89 | 93 | 89
O=C(c1ccc2c(=O)n(-c3ccccc3)c(=O)[nH]c2c1)N1CCN(c2ccc(F)cc2)CC1 | 105 | 101 | 110 | 106 | 107 | 105
COc1ccc(/C=N/NC(=O)c2ccncc2)cc1Cn1nc([N+](=O)[O-])c(Br)c1C | 68* | 83 | 76* | 65* | 97 | 74*
COc1ccc(-c2csc(NC(=O)Cc3cccc4ccccc34)c2C(=O)O)cc1 | 75* | 82 | 70* | 76* | 81 | 78*
O=C(CCCCCNc1nc(=S)[nH]c2ccccc12)N1CCN(c2ccccn2)CC1 | 91 | 98 | 91 | 91 | 94 | 91
CCNC(=O)NC(=O)COC(=O)CCc1nc(=O)c2ccccc2n1C | 97 | 95 | 100 | 100 | 98 | 98
NC(=S)N=Nc1c(O)[nH]c2ccc(F)cc12 | 74* | 89 | 76* | 84 | 85 | 76*
CCCCCCCCSc1nnc2[nH]c(=O)cc(N)n12 | . | . | . | 69* | . | 84
O=C(CCN1CCCC1Cc1ccccc1)c1ccc2c(c1)OCCO2 (stereo not drawn) | 84 | 83 | 84 | 76* | 90 | 85
COc1cc(CCNc2ccc3nnc(-c4ccccc4)n3n2)cc(OC)c1OC | 74* | 89 | 73* | 73* | 89 | 71*
Cc1cc(C(=O)NCC23CC4CC(CC(C4)C2)C3)c(C)o1 | 94 | 98 | 100 | 99 | 97 | 100
O=C(N/N=C/c1c(O)n(Cc2ccccc2)c(=O)c2ccccc12)c1cccnc1 | 71* | 68* | 55* | 65* | 93 | 78*
N#CCCN(/N=C/c1cccnc1)C1=NS(=O)(=O)c2ccccc21 | 87 | 95 | 85 | 89 | 96 | 87
N=c1oc2ccc3ccccc3c2cc1-c1nc(-c2ccccc2)cs1 | 79* | 82 | 79* | 83 | 92 | 82
CC(C)Cn1c(N)c(S(=O)(=O)c2cccs2)c2nc3ccccc3nc21 | 100 | 99 | 100 | 101 | 99 | 100
Cc1nonc1-c1csc(N)n1 | 98 | 95 | 98 | 96 | 104 | 99
O=C(NCc1ccco1)c1cnn2c(C(F)F)cc(-c3ccccc3)nc12 | 98 | 96 | 99 | 97 | 99 | 98
